High-throughput results: PubChem BioAssay, National Center for Advancing Translational Sciences (NCATS)
Sampled rows, rich in hits. Any-hit rate of the full collection: about 6.7%.
SW480 rerep: induces DNA re-replication in SW480 colon adenocarcinoma cells | SW480 DNA re-replication, Hoechst DNA content imaging, 48 h | Potency, µM (doses to about 46.1 µM), for the others: at the highest dose re-replication activation, usual class: activators | 340,000 tested, 1.8% active | AID 624297; also: % of control where 0% means no effect; nearly all actives have a fitted effect of over 55% in size
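250 cells/well; 23 nL cpd via pin tool; 48 hr, 37 C, 5% CO2; Hoechst 40 min; imager read of total nuclear intensity, ex 405/em 500-530 nm.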
KB-V1 cytotox: kills drug-selected multidrug resistant KB-V1 cells | AID 1347076 | 400,000 tested, 3.4% active | KB-V1 MDR cells viability, CellTiter-Glo, 72 h | Potency, µM (doses to about 46.1 µM), actives largely listed as cytotoxic; also: % is scaled to controls: 0 for no effect and ±100 for the full control effect; nearly all actives have a fitted effect of over 60% in size
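Cytotoxicity via CellTiter-Glo luminescence after 72 h compound exposure at 37 degrees C. Cells: drug-selected KB-V1 line, DMEM phenol-red free plus 10% FBS. Compounds tested at multiple concentrations; normalized data fitted to concentration-effect curves.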
MCF10A rerep: DNA re-replication induction in MCF 10a cells; 350,000 tested, 2.9% active; MCF 10A DNA re-replication, Hoechst nuclear intensity, 48 h; Potency, µM (doses to about 46.1 µM), without a hit: top-dose activity, positive = re-replication, actives largely listed as activators; also: % of control where 0% means no effect; nearly all actives have a fitted effect of over 50% in size
PINK1 expr mod: PINK1 expression modulation; PINK1 immunofluorescence, high-content cytometry, 24 h; Potency, µM (highest dose often 76.6 µM), inactives show at the highest dose activation (PINK1 increase), most hits filed as activators; 410,000 tested, 0.2% active; AID 624263; active = well fitted activation curve with a large enough effect; inconclusive = small, poorly fitted or top-dose-only effect; cell line not stated here; also: % of control where 0% means no effect; nearly all actives have a fitted effect of over 65% in size
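Stable cell line treated 24 h with compounds at 5 concentrations (CCCP controls), then fixed and immunostained for PINK1 plus nuclear and cell stains; PINK1 immunofluorescence quantified by laser-scanning microplate cytometry.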
KB-3-1 tox: kills parental KB-3-1 adenocarcinoma cells; AID 1347075; KB-3-1 viability, CellTiter-Glo ATP luminescence, 72 h; 400,000 tested, 1.4% active; Potency, µM (titrated, usually from 46.1 µM), usual class: cytotoxic; also: % is scaled to controls: 0 for no effect and ±100 for the full control effect; nearly all actives have a fitted effect of over 60% in size
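Using CellTiter-Glo luminescence, growth of non-resistant KB-3-1 adenocarcinoma cells is assessed 72 h after pin-tool compound addition at 37 °C. Normalized responses across the concentration series yield fitted curves.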
Starred values were filed as active, the others as inactive; i = inactive; ? = inconclusive; / = no result shown; [ ] = remark or other dose. Unless noted, calls follow the shape of the dose curve; as a rule, active = well fitted curve in the direction sought with a large enough effect; inconclusive = small, poorly fitted or top-dose-only effect, or another doubt; inactive = no such curve, though single readings can be large; an effect the other way counts as inactive or inconclusive. Potency is read from the fitted curve at half-maximal effect.

SMILES | SW480 rerep | KB-V1 cytotox | MCF10A rerep | PINK1 expr mod | KB-3-1 tox
COc1cc(CNCc2cc3cc(C)ccc3nc2-c2ccc(F)cc2)cc(OC)c1OC | / | / | / | 2% | /
CC(=O)Nc1cccc(-c2ccnc3c2CC(C(=O)NCc2ccco2)O3)c1 (stereo not drawn) | / | i | / | 11% | 5.8µM*
Cc1ccc(CCNC(=O)c2ccc3c(c2)N(Cc2cccc(Cl)c2)C(=O)c2ccccc2S3(=O)=O)cc1 | / | / | / | 0% | /
Cc1cccc2cc(CN(Cc3nnnn3C3CCCCC3)C3CCCC3)c3nnnn3c12 | 0% | 21µM* | 17% | 3% | ?
CC(=O)NC(Cc1ccc(Cl)cc1)C(=O)NCC(N)C(=O)c1ccccc1 (stereo not drawn) | / | / | / | 1% | /
Cc1ccc2nc(/C(C#N)=C\c3ccc([N+](=O)[O-])o3)[nH]c2c1 | ? | i | 9.2µM* | ? | i
Cc1ccc(-n2nc3c(c2NC(=O)c2c(-c4ccccc4Cl)noc2C)CS(=O)(=O)C3)c(C)c1 | 0% | 12µM* | 0% | 5% | i
O=C(Oc1ccc(NC2=C(Cl)C(=O)c3ccccc3C2=O)cc1)c1ccc([N+](=O)[O-])cc1 | -16% | i | -2% | -1% | i
Cc1cc(SCC(=O)N/N=C/c2ccccc2C(=O)O)c(C)cc1Br | -1% | ? | 13% | 0% | i
Cc1ccc(S(=O)(=O)NCCC(=O)N2CCN(S(=O)(=O)c3ccccc3)CC2)cc1C | -3% | i | 0% | 0% | i
COc1ccc(-c2n[nH]c(C)c2-c2cscn2)c(O)c1 | 1% | i | 5% | 1% | i
O=C1NC(c2ccc3ccccc3c2)Nc2ccccc21 (stereo not drawn) | / | 16µM* | / | 8% | ?
Cc1cc(N2CCN(S(=O)(=O)c3ccccc3)CC2)c2ccccc2n1 | ? | ? | 3.7µM* | 0%[38.3 µM] | i
CCOCC(=O)NC1CCc2cc(OC)c(OC)c(OC)c2-c2ccc(SC)c(=O)cc21 (stereo not drawn) | 0.052µM* | ? | ? | 7% | 0.0058µM*
CCCCOC(=O)c1c(C)oc2ccc(NS(=O)(=O)c3ccc4c5c(cccc35)C(=O)N4)cc12 | 9% | 15µM* | ? | -1% | ?
Cc1ccc(N=Cc2cc(Cl)cc(Cl)c2O)nc1 | 18µM* | i | ? | ? | i
COCCn1c(C)cc(C(=O)CSc2nc(C)nc3sc4c(c23)CCC4)c1C | 7% | 2.6µM* | ? | ? | ?
CC(C)(C)C(=O)Nc1nc(-c2ccccc2)ns1 | -6% | 15µM* | ? | 4%[38.3 µM] | ?
Cc1c(Cl)c([N+](=O)[O-])nn1CCCC(=O)Nc1ccc(Cl)cc1Cl | -1% | ? | 4% | 6% | i
C(=C\c1ccccc1)/CN1CCN(C(c2cc3ccccc3o2)c2nnnn2Cc2ccccc2)CC1 (stereo not drawn) | / | 16µM* | / | 3% | i
O=C(Nc1ccc(NC(=O)c2ccccn2)cc1)C(=O)Nc1ccc2c(c1)OCCO2 | -15% | i | 0% | 4% | i
CCOC(=O)c1cccc(NC(=O)CSc2nc3ccccc3c(=O)n2CC)c1 | -8% | 2.3µM* | 4% | ? | i
CCOc1ccccc1OCCCC(=O)Nc1cc(S(=O)(=O)N2CCCCC2)ccc1C | / | ? | / | 0% | i
O=C(CCN1CCN(c2ccccc2)CC1)NNC(=O)c1cccc2ccccc12 | -2% | 18µM* | 1% | 0% | i
CCCCCNC1=CC(=O)CC(c2ccccc2)C1 (stereo not drawn) | ? | 15µM* | ? | 11% | ?
COc1ccc(OC)c(-n2c3c(cc(-c4nc(-c5ccc(Cl)cc5)cs4)c2=O)C(=O)CC(C)(C)C3)c1 | / | i | / | 1% | i
Cc1ccc(-c2nc(N/N=C/c3ccncc3)c3ccccc3n2)cc1 | 4% | 23µM* | 3% | 9%[38.3 µM] | ?
CN(C(=O)CSc1nc2ccc(NC(=O)c3cccc(F)c3)cc2s1)c1ccccc1 | / | 9.2µM* | / | 3% | ?
O=C(NCC(c1ccco1)N1CCc2ccccc21)C(=O)Nc1ccc(F)cc1F (stereo not drawn) | ? | 4.1µM* | 4.1µM* | ? | 4.6µM*
CCN(CC)C(=O)Cn1nnc2sc(-c3ccccc3)cc2c1=O | / | i | / | 2% | i
